PubChem BioAssay (NCATS)
Results filed as inconclusive are left out. Activity calls are given as the source filed them. Calls follow the shape of the dose curve; as a rule, active = well fitted inhibition curve with a large enough effect; inconclusive = small, poorly fitted or top-dose-only effect; inactive = flat fitted curve, though single readings scatter.

Experiment: qHTS to identify inhibitors of the type 1 interferon - major histocompatibility complex class I in skeletal muscle: primary screen against the NCATS LOPAC collection (AID 1347405);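 also: lytic HiBiT luminescence reporting HLA-B protein level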
Settings: iHSKM muscle cells, IFN-b-induced MHC-I HiBiT luminescence, 24 h; series mostly up to 45.9 µM; activity change, negative = inhibition: at the top concentration
Excerpt: Assay Submitter (PI): Travis B. Kinder Ph.D. & James Inglese Ph.D.
Assay Development and Screening Technology Laboratory (ADST)
National Center for Advancing Translational Sciences (NCATS), Rockville, MD
National Institute of Health (NIH), Bethesda, Maryland
Idiopathic inflammatory myopathies, collectively referred to as myositis, are a group of rare autoimmune diseases characterized by skeletal muscle inflammation, weakness, and usually accompanied by systemic pathologies of the skin, lungs, or vasculature. Current immunosuppressive therapies and glucocorticoids are often not curative and are accompanied by harsh side effects, especially in children with juvenile myositis. We initiated a drug repurposing and development program to identify more targeted, less toxic therapeutics to treat myositis. Although its cause is not known, muscle from a subset of patients have an abundance of the inflammatory type 1 interferon (IFN) and a down-stream product major histocompatibility complex class I (MHC class I), which are both thought to contribute to damage and weakness. We conducted quantitative high throughput screening on 6,576 compounds (4,679 unique) through a series of cell-based assays to identify those that inhibit the IFN-stimulated expression of MHC class I in muscle precursor cells (myoblasts). The compound identification and evaluation strategy utilized a primary screen with reporter-tagged MHC class I in genome-engineered myoblasts, ATP content counter screen for viability, HLA-ABC immunofluorescence secondary screen, and HLA-B RT-qPCR tertiary screen.
The primary screen utilized CRISPR/Cas9 genome-engineering of immortalized human myoblasts, C25cl48, where a pro-luminescent reporter HiBit was fused to the C-terminus of endogenous MHC class I allele HLA-B*08:01 (HLA-B HiBit myoblasts). HiBit is an 11 amino acid fragment of NanoLuc luminescent reporter (Promega Corporation), and when complexed to the larger LgBit fragment, the reconstituted enzyme produces light in the presence of furimazine substrate (Schwinn et al., 2018). Briefly, HLA-B HiBit myoblasts were plated into 1536-well plates, treated with 4.0 ng/ml human IFN-beta and 1,280 compounds from the Library of Pharmacologically Active Compounds 1280 library (LOPAC1280, Sigma Aldrich) in a 7-point, 1:4.3 titration with a high final concentration of 46 uM. After 24 hrs of treatment, cells were assayed by Nano-Glo HiBiT Lytic Detection System (Promega) and luminescence measured by a ViewLux 1430 Ultra HTS (Perkin Elmer).
Schwinn MK, Machleidt T, Zimmerman K, Eggers CT, Dixon AS, Hurst R, Hall MP, Encell LP, Binkowski BF, Wood K V. 2018. CRISPR-Mediated Tagging of Endogenous Proteins with a Luminescent Peptide. ACS Chem Biol 13:467-474. doi:10.1021/acschembio.7b00549
PROTOCOL TABLE (as described by Inglese et al., 2007)
SEQUENCE No. (e.g., 1, 2, 3, etc.); […] (e.g., Cells, Incubation, Reagent, etc.); VALUE; DESCRIPTION
1a; Cells; 5 uL; Use a Multidrop Combi (Thermo Scientific) to seed 350 cells/well into nine Greiner 1536 well white/solid bottom, high base, TC plates in 5 ul/well of iHSKM growth medium (GM) without dexamethasone into columns 1+2. Add metal lids with gas-exchange holes
1b; Cells; 5 uL; Use a Multidrop Combi (Thermo Scientific) to seed 350 cells/well into nine Greiner 1536 well white/solid bottom, high base, TC plates in 5 ul/well of iHSKM GM without dexamethasone + 4 ng/ml IFN-b into columns 3 - 48. Add metal lids with gas-exchange holes
2; Incubate; 1 hr; Incubate at 37 C, 5% CO2, 95% RH
3; Compounds; 23 nl; Use Pin Tool (Wako) to transfer DMSO control, ruxolitinib IFN-b inhibitor control [High Concentration = 80 uM final, 16-pt, 1:2 in duplicate], and library compounds in DMSO
4; Incubate; 24 hrs; Incubate at 37 C, 5% CO2, 95% RH
5; Dispense; 2.5 ul; Use BioRAPTR FRD (Beckman Coulter) to add HiBit lytic reagent
6; Incubate; 10 min; Incubate in the dark at ambient temperature for lysis
[…]
% is scaled to controls: 0 for no effect and ±100 for the full control effect; potency is read from the fitted curve at half-maximal effect.

| Structure (SMILES) | activity change, negative = inhibition | Potency |
| --- | --- | --- |
| NC(=O)c1ncn([C@@H]2O[C@H](CO)[C@@H](O)[C@H]2O)c1O | 0.664% (inactive) | – |
| CN=C(NC#N)NCCSCc1nc[nH]c1C | 9.42% (inactive) | – |
| CCN1CCc2nc(N)oc2CC1 | 3.4% (inactive) | – |
| CCNC(=O)N1CCN(CCCC(c2ccc(F)cc2)c2ccc(F)cc2)CC1 | -24.9% (inactive) | – |
| CC(=O)OCC1=C(C(=O)O)N2C(=O)[C@@H](NC(=O)Cc3cccs3)[C@H]2SC1 | 2.51% (inactive) | – |
| CCCN(CCC)CCc1cccc2c1CC(=O)N2 | -1.53% (inactive) | – |
| CCCNC(C)C(=O)Nc1ccccc1C (stereo not given) | 5.55% (inactive) | – |
| CCOC(=O)C1=C(C)NC(C)=C(C(=O)OC)C1c1cccc([N+](=O)[O-])c1 (stereo not given) | – | 12.6 µM (active) |
| COCCCC/C(=N\OCCN)c1ccc(C(F)(F)F)cc1 | -22.2% (inactive) | – |
| CN(C(=O)CCCOc1ccc2[nH]c(=O)ccc2c1)C1CCCCC1 | -6.04% (inactive) | – |
| CCc1cccc(N(C)C(N)=Nc2cccc3ccccc23)c1 | -9.41% (inactive) | – |
| COc1cc(Cc2cnc(N)nc2N)cc(OC)c1OC | -0.776% (inactive) | – |
| FC(F)(F)c1ccccc1-n1ccnc1 | -4.94% (inactive) | – |
| NC(N)=N/N=C/c1c(Cl)cccc1Cl | -28.4% (inactive) | – |
| CCCCCCCC/C=C\CCCCCCCC(=O)NCc1ccc(O)c(OC)c1 | -17.2% (inactive) | – |
| C[C@]12CC[C@@H]3c4ccc(O)cc4C[C@@H](CCCCCCCCCS(=O)CCCC(F)(F)C(F)(F)F)[C@H]3[C@@H]1CC[C@@H]2O (stereo not given in full) | -14.3% (inactive) | – |
| c1cc(CN2CCCCC2)cc(OCCCNc2nc3ccccc3s2)c1 | -1.36% (inactive) | – |
| COc1ccc2c(c1OC)C(=O)O[C@@H]2[C@H]1c2c(cc3c(c2OC)OCO3)CCN1C | -10.6% (inactive) | – |
| CSc1ccc(C(=O)c2[nH]c(=O)[nH]c2C)cc1 | -29.3% (inactive) | – |
| CCCCNc1ccc(C(=O)OCCN(C)C)cc1 | -3.9% (inactive) | – |

| Structure (SMILES) | activity change, negative = inhibition | Potency |
| --- | --- | --- |
| Cc1scc2c1N(C(=O)CN1CCN(C)CC1)c1ccccc1NC2=O | -3.61% (inactive) | – |
| CN(C)CC[C@@H](c1ccc(Br)cc1)c1ccccn1 | -6.36% (inactive) | – |
| CCCN1C[C@H](CSC)C[C@@H]2c3cccc4[nH]cc(c34)C[C@H]21 | -5.29% (inactive) | – |
| Cc1ccc(S(=O)(=O)NC(=O)NN2CCCCCC2)cc1 | -3.13% (inactive) | – |
| CNC1(C)C2CCC(C2)C1(C)C (stereo not given) | 5.97% (inactive) | – |
| C[C@]12CCC(=O)C=C1CC[C@@H]1[C@@H]2CC[C@@]2(C)[C@H]1CC[C@]2(O)C(=O)CO | -19% (inactive) | – |
| Cc1nc2ccccn2c(=O)c1CCN1CCC(C(=O)c2ccc(F)cc2)CC1 | -0.266% (inactive) | – |
| Cc1cccc(C)c1NC(=O)C(C)N (stereo not given) | -3.17% (inactive) | – |
| CC1=C(C)C(=O)C(CCCCC#CCCCC#CCO)=C(C)C1=O | 0.182% (inactive) | – |
| CCO/C([O-])=N/c1c[n+](N2CCOCC2)no1 | -13% (inactive) | – |
| CCn1nc(C(=O)O)c(=O)c2cc3c(cc21)OCO3 | -4.51% (inactive) | – |
| Brc1c(NC2=NCCN2)ccc2nccnc12 | -7% (inactive) | – |
| CC(=O)[C@@]1(O)CC[C@H]2[C@@H]3CCC4=CC(=O)CC[C@]4(C)[C@H]3CC[C@@]21C | -4.03% (inactive) | – |
| CCc1c(C)[nH]c2c1C(=O)C(CN1CCOCC1)CC2 (stereo not given) | 8.15% (inactive) | – |
| O=C(O)CN(CCOCCOCCN(CC(=O)O)CC(=O)O)CC(=O)O | 3.1% (inactive) | – |
| c1ccc2c(c1)CCCC2C1=NCCN1 (stereo not given) | -0.895% (inactive) | – |
| NCCCNCCSP(=O)(O)O | -3.27% (inactive) | – |
| NC(=O)c1cn(Cc2c(F)cccc2F)nn1 | 2.68% (inactive) | – |
| CN/C(=C\[N+](=O)[O-])NCCSCc1ccc(CN(C)C)o1 | 3.38% (inactive) | – |
| COc1ccc(CCN(C)CCCC(C#N)(c2cc(OC)c(OC)c(OC)c2)C(C)C)cc1OC (stereo not given) | -1.77% (inactive) | – |
